Screens as filed in PubChem BioAssay.
NPSR antag: antagonists of human neuropeptide S receptor cAMP signaling; hit rate 1% among 220,000; Potency, µM (doses to about 38.3 µM), for inactives: top-dose activity change, negative = inhibition, usual class: inhibitors; Q6W5P4; CHO-NPSR cells, cAMP TR-FRET, antagonist mode; further: nearly all actives have a fitted effect of over 50% in size
Target sequence (Q6W5P4 whole entry, looked up): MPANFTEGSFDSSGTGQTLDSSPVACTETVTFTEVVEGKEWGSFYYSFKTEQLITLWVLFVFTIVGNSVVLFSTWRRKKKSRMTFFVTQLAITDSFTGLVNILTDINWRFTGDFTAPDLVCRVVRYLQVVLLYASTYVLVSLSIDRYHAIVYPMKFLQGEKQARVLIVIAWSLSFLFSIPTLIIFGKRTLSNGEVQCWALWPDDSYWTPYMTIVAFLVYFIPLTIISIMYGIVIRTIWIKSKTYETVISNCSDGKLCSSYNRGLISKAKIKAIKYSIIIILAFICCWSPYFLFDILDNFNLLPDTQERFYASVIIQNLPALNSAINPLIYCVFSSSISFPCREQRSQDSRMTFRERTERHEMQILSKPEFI
Tau fluor cs: counter-screen for tau fibril formation inhibitors; tau K18 P301L Alexa594 fluorescence, heparin fibrillization; Potency, µM (highest dose often 57.7 µM), for the others: at the highest dose activity change, negative = decrease; hit rate 0.93% among 280,000; further: nearly all actives have a fitted effect of over 55% in size
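Human tau K18 P301L (15 uM unlabeled, 0.24 uM Alexa 594-labeled) in 100 mM sodium acetate pH 7 with 20 uM heparin, 6 hr at 37 C. ThT 30 uM added, 1 hr ambient; Alexa 594 FP and total fluorescence read at 555/632 nm.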
Tau FP inhib: blocks human tau fibril formation measured by polarization; P10636; K18 P301L tau heparin fibrillization, Alexa594 FP, 6 h; Potency, µM (top dose mostly 57.7 µM), without a hit: at the highest dose activity, negative = inhibition, hits mostly inhibitors; hit rate 0.39% among 280,000; further: nearly all actives have a fitted effect of over 55% in size
Target sequence (P10636 561-689 P618L limits assumed): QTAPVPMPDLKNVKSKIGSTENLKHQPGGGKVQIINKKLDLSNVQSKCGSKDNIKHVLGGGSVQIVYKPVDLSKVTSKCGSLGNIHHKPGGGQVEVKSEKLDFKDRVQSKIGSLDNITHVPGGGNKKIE
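Human K18 P301L fragment (15 uM unlabeled plus 0.24 uM Alexa 594-labeled) in 100 mM sodium acetate pH 7 with compound, aggregation induced by 20 uM heparin for 6 hr at 37 C. ThT (30 uM) added for 1 hr, then Alexa 594 FP read.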
Tau ThT inhib: blocks human tau fibril formation measured by thioflavin T | P10636 | recombinant tau K18 P301L (four-repeat tau fragment), heparin-induced fibrillization, ThT fluorescence | Potency, µM (doses to about 57.4 µM), for inactives: at the highest dose activity, negative = inhibition, actives largely listed as inhibitors | hit rate 2.1% among 270,000 | AID 1460; further: nearly all actives have a fitted effect of over 55% in size
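In this qHTS, human K18 P301L tau is incubated with compound and heparin for 6 hr at 37 C, and Thioflavin T fluorescence then reports fibril load.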
KinaseGlo FLuc: Kinase-Glo luciferase inhibition (counter-screen); Kinase-Glo luciferase, ATP luminescence, 8 min; Q27757; AID 1379; hit rate 0.28% among 200,000; Potency, µM (top dose mostly 38.3 µM), without a hit: at the highest dose activity change, negative = inhibition, actives largely listed as inhibitors; further: nearly all actives have a fitted effect of over 60% in size
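Substrate mix (final 50 mM imidazole pH 7.2, 50 mM KCl, 7 mM MgCl2, 10 uM ATP, 0.01% Tween 20, 0.05% BSA) plus pin-tool compound, then Kinase-Glo detection mix; 8 min ambient, luminescence read.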
Active calls of the source: *; ? = inconclusive; / = not tested or not shown; [ ] = remark or other dose. Shown are actives, neighbours in structure and some others; about 3.3% of the full set was active somewhere. The call rests on the fitted dose curve; in most records, active means well fitted curve in the direction sought with a large enough effect; inconclusive means small, poorly fitted or top-dose-only effect, or another doubt; inactive means no such curve, though single readings can be large; an effect the other way counts as inactive or inconclusive. On the % scale 0 is the no-effect control and ±100 the full control effect; potency means the concentration at half of the fitted maximal effect.

SMILES	NPSR antag	Tau fluor cs	Tau FP inhib	Tau ThT inhib	KinaseGlo FLuc
O=c1[nH]c(/C=C2\C=Nc3ccccc32)c(O)n1Cc1ccccc1F	-53.8%	7.94µM*[quencher]	0.4%	?	4.4%
O=C(NCc1ccccc1)c1ccc(Cl)cc1	2.8%	-25.1%	-7.1%	/	/
Cc1ccc(C(=O)/C=C/c2ccc3c(c2)OCCO3)c(O)c1	-5.5%	-23.2%	7.1%	6.31µM*	/
Cc1ccc(NC(=S)c2nc3ccccc3[nH]2)cc1	-18.4%[46.1 µM]	?	-1.6%	7.94µM*	-20.9%
CCCc1cc(=O)[nH]c(SC(CC)C(=O)Nc2ccccc2C#N)n1 (stereo unspecified)	-1.4%[46.1 µM]	-1.9%	-2.0%	-4.6%	-1.5%
COc1ccc(N=C2NC(=O)/C(=C\c3ccco3)S2)cc1	-32.6%	?	-5.7%	10µM*	-1.1%
CC(=O)/C(N=Nc1ccc2c(c1)OCO2)=C(\C)O	-0.9%	-13.8%	5.2%	3.55µM*	?
COc1ccccc1N1CCN(C(=O)C2CCN(S(=O)(=O)c3cnc[nH]3)CC2)CC1	/	2.3%	-1.5%	3.6%	/
Cc1ccc(NC(=O)CN2C(=O)CSc3ccc(S(=O)(=O)N4CCCC4)cc32)c(C)c1	/	-8.1%	10.4%	1.3%	/
COc1cccc(Nc2nc(-c3sc(NC(=O)c4ccco4)nc3C)cs2)c1	-12.7%[46.1 µM]	?	?	10µM*	-11.6%
COc1ccc2c(c1)c(=O)c(C(=O)c1ccc(F)cc1)cn2CC(=O)Nc1ccc2c(c1)OCCO2	/	-24.2%	-6.1%	-1.0%	/
O=[N+]([O-])c1ccc(N/N=C/c2cn(-c3ccccc3)nc2-c2ccccc2)cc1	-19.6%[46.1 µM]	7.94µM*[quencher]	7.1%	7.94µM*	?
COC/C=C/C1=CC2=CC(=O)C(C)(O)C(=O)C2=CO1 (stereo unspecified)	/	0.6%	0.8%	8.8%	-4.8%
CCOC(=O)N1CCN(C(=O)CN(c2ccc(C)cc2C)S(=O)(=O)c2ccccc2)CC1	/	-3.7%	2.0%	-9.1%	/
O=C1CC(c2ccco2)CC(O)=C1C=Nc1cc(Cl)ccc1Cl (stereo unspecified)	-7.6%	-18.1%	?	22.4µM*	-1.2%
Oc1c(Br)cc(C=Nc2ccc3nc(-c4ccccc4)[nH]c3c2)c(O)c1Br	10µM*	4.47µM*[quencher]	?	4.47µM*	/
COc1ccccc1C1CCN(c2cc(O)ccc2[N+](=O)[O-])CC1	26.7%	?	?	20µM*	/
Cc1oc(C)c2c(=O)ccc3c(c12)OC(N)=C(C#N)C3c1ccc(F)cc1 (stereo unspecified)	-13.8%[46.1 µM]	?	?	25.1µM*	-4.4%
Cc1ccc(-n2c(C)cc(/C=C3/SC(=O)N(CC(=O)N4CCOCC4)C3=O)c2C)nc1	-6.5%	-15.7%	-1.9%	-12.8%	/
CN1/C(=C/C=N/NC(=O)c2ccc([N+](=O)[O-])cc2)C(C)(C)c2ccccc21	-1.3%	?	-6.4%	6.31µM*	-11.2%
COCCNc1nc(C)nc2c1nc(-c1ccccc1)n2CCN1CCCC1	/	6.9%	9.5%	5.7%	-1.8%
Cc1ccc(NC(=O)Nc2ccccc2C(N)=O)cc1	16.6%	-13.6%	0.0%	-7.6%	/
CCCc1cc(C(=O)Cc2nc3ccccc3s2)c(O)cc1O	-11.4%[46.1 µM]	20µM*[quencher]	-0.3%	25.1µM*	-6.0%
COc1ccc(-c2nc(-c3ccccc3)c(-c3cc([N+](=O)[O-])ccc3C)[nH]2)cc1O	?	14.1µM*[quencher]	3.8%	?	3.8%
COc1ccc(NC(=O)c2ncn(-c3ccccc3)n2)cc1Cl	/	-21.6%	-13.2%	?	/
SMILES	NPSR antag	Tau fluor cs	Tau FP inhib	Tau ThT inhib	KinaseGlo FLuc
COc1ccc(C2=C(Nc3ccc(C)c(C)c3)c3ccccc3C2=O)cc1	/	?	?	-11.5%	/
CCCc1noc(-c2ccc(NCc3ccc(C)cc3)c([N+](=O)[O-])c2)n1	/	5.4%	2.5%	2.4%	/
CCN(CC)c1ccc(NC(=O)CN(C)S(=O)(=O)c2cccc3nsnc23)c(C)c1	/	?	-0.3%	?	/
CC1=NN(c2nc3ccccc3[nH]2)C(=O)/C1=C/N(C)C	-0.4%	-8.6%	1.3%	?	1.58µM*
Cc1ccc(NC2=C(NCCO)C(=O)c3ccccc3C2=O)cc1	-21.0%	?	?	22.4µM*	-6.2%
O=C(/C=C/c1ccccc1)c1cccs1	/	-16.2%	9.3%	?	-15.6%
COc1cccc(-c2nc(NCCc3c[nH]c4ccc(OC)cc34)c3ccccc3n2)c1	/	14.1µM*[quencher]	?	?	-3.4%
N#Cc1c(N)sc(=S)c2c1CCN(Cc1ccccc1)C2	-16.2%[46.1 µM]	?	?	1.26µM*	-2.8%
O=C(Nc1ccc(OCc2ccccc2)cc1)c1ccccc1	6.0%	1.1%	4.4%	-2.7%	-10.1%
COc1ccc2[nH]cc(CCNc3nc(-c4ccccc4CN(C)C)nc4ccccc34)c2c1	/	?	5.3%	?	-0.2%
CCN1CCN(C(=O)Cn2c(-c3cccs3)cc3cc(Cl)ccc32)CC1	/	-23.7%	-8.2%	?	/
CC(=O)N=c1sc2nc3ccccc3nc2n1N(C(C)=O)C(C)=O	12.6µM*	-11.9%	?	?	0.7%
COC(=O)C1=C(C(=O)OC)C(c2cc(Br)ccc2O)c2sc(=O)[nH]c2S1 (stereo unspecified)	-26.2%	?	-13.4%	28.2µM*	-2.7%
COC(=O)NC(/C=C/c1ccco1)[C@@]1(C(=O)OC)CCCC1=O (stereo partly specified)	/	-13.2%[11.6 µM]	?	?	/
COCC(=O)NCCSc1c(C)[nH]c2ccccc12	-19.4%[46.1 µM]	4.8%	2.1%	1.9%	3.4%
COc1ccc(NC(=O)CNc2cccc(C#N)c2)cc1Cl	-3.7%[46.1 µM]	?	-6.9%	-12.8%	0.6%
O=C(c1ccccc1)c1coc2c1C(=O)c1ccccc1C2=O	?	?	-12.3%	12.6µM*	-2.0%
CC(=O)NC(CCS(C)(=O)=O)C(=O)Nc1cc(Cl)ccc1Cl (stereo unspecified)	4.9%	-6.9%	-2.4%	-5.2%	1.4%
COc1cc2oc(=O)cc(-c3ccc(-c4ccc(O)cc4)cc3)c2c(OC)c1OC	/	10µM*[quencher]	?	?	0.3%[39.9 µM]
